# Experimental data as given in PubChem BioAssay.
# For part of these data: Entries with a potency or affinity are not part of this list. Activity calls are given as the source filed them.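 The calls were made as follows, unless noted: active = primary screen activator hit with a dose response curve and TRPC4 channel activation at any tested dose; inactive = no activation, no dose response, or not a primary hit.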
# How the values were obtained:
# [1] = tested on: TRPC4 beta (transient receptor potential cation channel C4), mouse; test: activators of mouse TRPC4 channel, confirmation, cell-based, Fluo4 calcium, HEK293 TRPC4beta/mu-opioid, duplicates, 10 µM (AID 2426;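 active = fluorescence ratio normalized to control raised more than 50% in primary screen plus both repeat runs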); settings: Fluo4 calcium fluorescence, at 10 µM; stronger effect = higher value
# [2] = tested on: transient receptor potential cation channel C4 beta (TRPC4), mouse; test: activators of mouse TRPC4 channel, confirmation, cell-based, second round, Fluo4, HEK293 TRPC4beta/mu-opioid, 1 µM (AID 2461;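 active = primary screen active and over 50% activation in each of two duplicate runs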); settings: Fluo4 calcium fluorescence, at 1 µM; stronger effect = higher value
# [3] = tested on: TRPC4 (transient receptor potential cation channel C4 beta), mouse; test: positive allosteric modulators of mouse TRPC4, confirmation, cell-based, second round, Fluo-4, HEK293 TRPC4beta/mu-opioid, 1 µM (AID 2554;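 active = primary screen hit whose fluorescence ratio, in both repeats, exceeds the weak agonist control mean by 3 SD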); settings: DAMGO EC20, Fluo-4 calcium flux, at 1 µM; stronger effect = higher value
# [4] = tested on: TRPC4 beta (transient receptor potential cation channel C4), mouse; test: positive allosteric modulators of mouse TRPC4, confirmation, cell-based, Fluo-4, HEK293 TRPC4beta/mu-opioid (AID 2555;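 active = primary screen hit whose calcium fluorescence ratio, in both repeats, exceeds the weak agonist control mean by 3 SD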); settings: DAMGO EC20, Fluo-4 calcium flux, at 10 µM; stronger effect = higher value
# [5] = target: Short transient receptor potential channel 4 (Mus musculus) (UniProt Q9QUQ5); test: inhibitors of mouse TRPC4 channel, confirmation, cell-based, Fluo4, HEK293 TRPC4beta/mu-opioid (AID 2636;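 active = calcium signal cut by more than 3 SD below the full-agonist control yet still positive, in both repeats and the earlier primary screen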); settings: DAMGO, Fluo4 calcium flux, at 10 µM; stronger effect = higher value
# Sequence of Short transient receptor potential channel 4 (Mus musculus) (Q9QUQ5 whole entry, looked up): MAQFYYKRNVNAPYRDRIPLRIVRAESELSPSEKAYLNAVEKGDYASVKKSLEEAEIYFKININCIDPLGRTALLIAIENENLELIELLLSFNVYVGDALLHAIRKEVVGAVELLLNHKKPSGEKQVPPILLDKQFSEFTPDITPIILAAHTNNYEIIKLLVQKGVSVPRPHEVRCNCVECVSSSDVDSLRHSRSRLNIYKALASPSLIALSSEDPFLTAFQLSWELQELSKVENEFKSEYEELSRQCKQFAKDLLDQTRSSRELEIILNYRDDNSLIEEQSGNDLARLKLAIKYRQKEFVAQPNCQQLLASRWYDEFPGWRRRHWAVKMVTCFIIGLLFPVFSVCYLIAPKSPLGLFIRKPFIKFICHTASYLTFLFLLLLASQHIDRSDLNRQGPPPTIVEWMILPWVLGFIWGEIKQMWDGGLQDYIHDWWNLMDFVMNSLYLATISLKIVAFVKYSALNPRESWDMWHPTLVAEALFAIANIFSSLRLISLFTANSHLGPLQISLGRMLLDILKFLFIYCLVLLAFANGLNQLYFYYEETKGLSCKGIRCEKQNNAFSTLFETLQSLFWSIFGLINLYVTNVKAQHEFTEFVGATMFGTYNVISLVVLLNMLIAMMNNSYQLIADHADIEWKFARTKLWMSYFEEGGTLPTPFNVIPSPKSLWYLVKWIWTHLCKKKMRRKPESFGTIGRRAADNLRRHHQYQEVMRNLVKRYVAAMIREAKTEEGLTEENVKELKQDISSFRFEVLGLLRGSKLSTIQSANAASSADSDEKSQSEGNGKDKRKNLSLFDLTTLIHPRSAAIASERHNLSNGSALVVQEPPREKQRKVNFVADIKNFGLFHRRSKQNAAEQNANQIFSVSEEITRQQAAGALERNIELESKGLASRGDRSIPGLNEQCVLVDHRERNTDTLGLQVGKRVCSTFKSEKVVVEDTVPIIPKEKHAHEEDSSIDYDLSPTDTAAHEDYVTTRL
# [6] = target: Short transient receptor potential channel 4 (Mus musculus) (UniProt Q9QUQ5); test: inhibitors of mouse TRPC4 channel, confirmation, cell-based, second round, Fluo4, HEK293 TRPC4beta/mu-opioid, 1 µM (AID 2637;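 active = calcium signal ratio cut to more than 3 SD under the fully stimulated control mean yet still positive, in both repeats and the primary screen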;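 as to inhibition: percent of integrated ratio relative to wells lacking test compound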); settings: Fluo4 calcium flux, DAMGO, at 1 µM; stronger effect = higher value
# [7] = target: Short transient receptor potential channel 4 (Mus musculus) (UniProt Q9QUQ5); test: mouse TRPC4 channel activators, dose response, cell-based, HEK293 TRPC4/mu-opioid, Fluo-4 calcium (AID 434937)
# [8] = target: Short transient receptor potential channel 4 (Mus musculus) (UniProt Q9QUQ5); test: TRPC4 positive allosteric modulators, dose response, cell-based, HEK293 TRPC4/mu-opioid, Fluo-4 calcium, EC20 DAMGO (AID 434941;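 active = earlier screen potentiator hit that boosts the TRPC4 ion channel at some dose, with a dose response; inactive = no potentiation, no dose response, or not a prior hit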;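 also: calcium entry triggered by an EC20 dose of DAMGO at the co-expressed mu-opioid receptor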)
# [9] = target: Short transient receptor potential channel 4 (Mus musculus) (UniProt Q9QUQ5); test: mouse TRPC4 channel inhibitors, dose response, cell-based, HEK293 TRPC4/mu-opioid, Fluo-4 calcium (AID 434942;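 active = primary screen inhibitor hit that blocks the TRPC4 channel at some tested dose, yielding a dose curve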)
# [10] = target: Short transient receptor potential channel 6 (Mus musculus) (UniProt Q61143); test: inhibition of mouse TRPC6 channel, confirmation, selectivity assay for TRPC4 inhibitor project, cell-based, HEK293, membrane potential dye, duplicate (AID 434948;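 active = active in primary screen and both duplicates, each dropping signal beyond three positive-control SD with fluorescence still positive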); settings: HEK293 TRPC6, membrane potential dye fluorescence, at 10 µM, stimulated with maximal-effect acetylcholine; stronger effect = higher value
# Sequence of Short transient receptor potential channel 6 (Mus musculus) (Q61143 whole entry, looked up): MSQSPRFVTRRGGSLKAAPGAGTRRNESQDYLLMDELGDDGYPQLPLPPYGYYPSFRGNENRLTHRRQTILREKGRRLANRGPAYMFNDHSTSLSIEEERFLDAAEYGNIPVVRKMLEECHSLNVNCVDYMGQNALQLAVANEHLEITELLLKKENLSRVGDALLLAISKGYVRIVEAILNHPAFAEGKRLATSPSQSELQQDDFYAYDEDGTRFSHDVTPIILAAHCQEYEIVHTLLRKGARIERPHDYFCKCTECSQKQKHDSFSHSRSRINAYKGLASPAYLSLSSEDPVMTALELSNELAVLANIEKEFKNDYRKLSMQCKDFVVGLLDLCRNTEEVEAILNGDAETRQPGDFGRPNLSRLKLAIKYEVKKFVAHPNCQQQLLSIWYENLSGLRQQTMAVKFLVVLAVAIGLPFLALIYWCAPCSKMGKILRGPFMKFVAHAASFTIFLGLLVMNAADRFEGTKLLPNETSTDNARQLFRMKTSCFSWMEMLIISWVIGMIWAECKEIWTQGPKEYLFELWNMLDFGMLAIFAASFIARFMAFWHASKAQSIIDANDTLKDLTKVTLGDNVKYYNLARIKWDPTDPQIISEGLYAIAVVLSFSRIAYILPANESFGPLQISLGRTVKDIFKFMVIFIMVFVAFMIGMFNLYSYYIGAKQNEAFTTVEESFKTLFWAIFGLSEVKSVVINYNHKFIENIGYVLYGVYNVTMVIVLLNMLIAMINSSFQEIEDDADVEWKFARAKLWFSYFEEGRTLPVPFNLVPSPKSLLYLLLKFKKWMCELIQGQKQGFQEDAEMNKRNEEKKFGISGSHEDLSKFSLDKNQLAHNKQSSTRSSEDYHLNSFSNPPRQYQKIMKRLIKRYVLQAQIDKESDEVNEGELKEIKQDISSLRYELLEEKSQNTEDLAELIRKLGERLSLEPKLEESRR
# [11] = target: Short transient receptor potential channel 6 (Mus musculus) (UniProt Q61143); test: activation of mouse TRPC6 channel, confirmation, selectivity assay for TRPC4 activator project, cell-based, HEK293, membrane potential dye, duplicate (AID 434950;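 active = membrane potential signal rise above negative control mean plus 3 SD in both duplicates, also active in the earlier TRPC4 screen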;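 as to activation: 0% = buffer only wells and 100% = acetylcholine maximal-effect wells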); settings: HEK293 TRPC6, membrane potential fluorescence, at 10 µM; stronger effect = higher value
# [12] = target: Short transient receptor potential channel 6 (Mus musculus) (UniProt Q61143); test: TRPC6 potentiation by TRPC4 potentiator hits, confirmation, selectivity assay for TRPC4 potentiator project, HEK293 cells, membrane potential dye, duplicate (AID 434952;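 active = compound raising the membrane signal above positive-control mean plus 3 SD in both repeats, and a primary screen hit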); settings: HEK293 TRPC6, membrane potential dye fluorescence, at 10 µM, maximal acetylcholine added after compound; stronger effect = higher value
# [13] = target: Short transient receptor potential channel 4 (Mus musculus) (UniProt Q9QUQ5); test: calcium flux activators in TRPC4/5HT1a cells, counter-screen for TRPC4 activator project, cell-based, second counter screen, HEK293 TRPC4/5HT1a, Fluo-4 (AID 434977;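 active = calcium signal rise above buffer-control mean plus 5 SD in both duplicates, and also a hit in the primary screen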); settings: Fluo-4 calcium flux, at 10 µM; stronger effect = higher value
# [14] = calcium flux inhibitors in TRPC4/5HT1a cells, confirmation, counter-screen for TRPC4 inhibitor project, cell-based, second counter screen, HEK293 TRPC4/5HT1a, Fluo-4 (AID 434978;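 active = primary screen active whose calcium signal fell more than 3 SD beyond the full-serotonin control mean in both duplicate plates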;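 also: serotonin given first at submaximal then at maximal dose after compound preincubation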); settings: Fluo-4 calcium flux, at 10 µM, serotonin added to trigger calcium flux; stronger effect = higher value
# [15] = tested on: TRPC4 (mouse), co-expressed with 5HT1a in HEK293; test: calcium flux potentiators in TRPC4/5HT1a cells, confirmation, counter-screen for TRPC4 potentiator project, cell-based, second counter screen, HEK293 TRPC4/5HT1a, Fluo-4 (AID 434979;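 active = signal rise over 3 SD above mean of control wells given weak agonist, in both repeats and first screen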); settings: Fluo-4 calcium flux, at 10 µM, serotonin added at its EC20 dose; stronger effect = higher value
# [16] = calcium flux activation in mu-opioid HEK293 cells, confirmation, counter-screen for TRPC4 activator project, cell-based, HEK293 mu-opioid receptor line (AID 449723;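 active = hit in primary screen, with calcium signal over 5 SD above buffer well mean in both duplicates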;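 also: counter screen cells carry the mu-opioid receptor alone and lack TRPC4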); settings: Fluo-4 calcium fluorescence, at 10 µM; stronger effect = higher value
# [17] = calcium flux enhancement in mu-opioid HEK293 cells, confirmation, counter-screen for TRPC4 allosteric potentiator project, cell-based, HEK293 mu-opioid receptor line (AID 449724;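 active = calcium signal rise more than 3 SD above the low-dose agonist control mean, in both duplicate plates and the primary screen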); settings: Fluo-4 calcium flux, at 10 µM, compound added before EC20 DAMGO stimulus; stronger effect = higher value
smiles,measurement,setting,value
COc1ccc(OCCN(C)Cc2c(O)ccc3ccccc23)cc1,outcome,[1],inactive
same,outcome,[2],inactive
same,outcome,[3],inactive
same,outcome,[4],inactive
same,outcome,[5],inactive
same,outcome,[6],inactive
same,outcome,[7],inactive
same,outcome,[8],inactive
same,outcome,[9],inactive
same,outcome,[10],inactive
same,outcome,[11],inactive
same,outcome,[12],inactive
same,outcome,[13],inactive
same,outcome,[14],inactive
same,outcome,[15],inactive
same,outcome,[16],inactive
same,outcome,[17],inactive
O=C1CC2(CCN(S(=O)(=O)c3ccccc3)CC2)Oc2ccccc21,outcome,[1],inactive
same,outcome,[2],inactive
same,outcome,[3],inactive
same,potentiation,[4],52% (active)
same,outcome,[5],inactive
same,outcome,[6],inactive
same,outcome,[7],inactive
same,outcome,[8],inactive
same,outcome,[9],inactive
same,outcome,[10],inactive
same,outcome,[11],inactive
same,outcome,[12],inactive
same,outcome,[13],inactive
same,outcome,[14],inactive
same,potentiation,[15],28.7% (active)
same,outcome,[16],inactive
same,outcome,[17],inactive
Cc1cc(S(=O)(=O)NC2CCN(Cc3ccccc3)CC2)c(C)cc1Cl,outcome,[1],inactive
same,outcome,[2],inactive
same,outcome,[3],inactive
same,outcome,[4],inactive
same,outcome,[5],inactive
same,outcome,[6],inactive
same,outcome,[7],inactive
same,outcome,[8],inactive
same,outcome,[9],inactive
same,outcome,[10],inactive
same,outcome,[11],inactive
same,outcome,[12],inactive
same,outcome,[13],inactive
same,outcome,[14],inactive
same,potentiation,[15],23.1% (active)
same,outcome,[16],inactive
same,outcome,[17],inactive
CCN1CCN(c2c(Cl)cccc2NC(=O)c2cccs2)CC1,outcome,[1],inactive
same,outcome,[2],inactive
same,potentiation,[3],14% (active)
same,outcome,[4],inactive
same,outcome,[5],inactive
same,outcome,[6],inactive
same,outcome,[7],inactive
same,outcome,[8],inactive
same,outcome,[9],inactive
same,outcome,[10],inactive
same,outcome,[11],inactive
same,outcome,[12],inactive
same,outcome,[13],inactive
same,outcome,[14],inactive
same,potentiation,[15],20.9% (active)
same,outcome,[16],inactive
same,outcome,[17],inactive
CCCCN(C(=O)c1cccc2c(=O)c(C)c(-c3ccccc3)oc12)c1ccccc1,outcome,[1],inactive
same,outcome,[2],inactive
same,outcome,[3],inactive
same,potentiation,[4],15% (active)
same,outcome,[5],inactive
same,outcome,[6],inactive
same,outcome,[7],inactive
same,outcome,[8],inactive
same,outcome,[9],inactive
same,outcome,[10],inactive
same,outcome,[11],inactive
same,outcome,[12],inactive
same,outcome,[13],inactive
same,outcome,[14],inactive
same,potentiation,[15],12.4% (active)
same,outcome,[16],inactive
same,outcome,[17],inactive
O=[N+]([O-])c1ccc(C[n+]2cccc(O)c2)cc1,outcome,[1],inactive
same,outcome,[2],inactive
same,outcome,[3],inactive
same,outcome,[4],inactive
same,outcome,[5],inactive
same,outcome,[6],inactive
same,outcome,[7],inactive
same,outcome,[8],inactive
same,outcome,[9],inactive
same,outcome,[10],inactive
same,activation,[11],28.5% (active)
same,outcome,[12],inactive
same,outcome,[13],inactive
same,outcome,[14],inactive
same,outcome,[15],inactive
same,outcome,[16],inactive
same,outcome,[17],inactive
CC(=O)c1ccc(N2CCN(C(=O)CCS(=O)(=O)c3ccc4c(c3)NC(=O)CS4)CC2)cc1,outcome,[1],inactive
same,outcome,[2],inactive
same,outcome,[3],inactive
same,outcome,[4],inactive
same,outcome,[5],inactive
same,outcome,[6],inactive
same,outcome,[7],inactive
same,outcome,[8],inactive
same,outcome,[9],inactive
same,outcome,[10],inactive
same,outcome,[11],inactive
same,outcome,[12],inactive
same,outcome,[13],inactive
same,outcome,[14],inactive
same,potentiation,[15],20.9% (active)
same,outcome,[16],inactive
same,outcome,[17],inactive
CCOc1ccccc1C(=O)NCCc1cnc[nH]1,outcome,[1],inactive
same,outcome,[2],inactive
same,outcome,[3],inactive
same,potentiation,[4],10% (active)
same,outcome,[5],inactive
same,outcome,[6],inactive
same,outcome,[7],inactive
same,outcome,[8],inactive
same,outcome,[9],inactive
same,outcome,[10],inactive
same,outcome,[11],inactive
same,outcome,[12],inactive
same,outcome,[13],inactive
same,outcome,[14],inactive
same,potentiation,[15],16.9% (active)
same,outcome,[16],inactive
same,outcome,[17],inactive
CC(C)n1c(SCC(=O)N2c3ccccc3Sc3ccccc32)nc2c1c(=O)n(C)c(=O)n2C,outcome,[1],inactive
same,outcome,[2],inactive
same,outcome,[3],inactive
same,outcome,[4],inactive
same,outcome,[5],inactive
same,outcome,[6],inactive
same,outcome,[7],inactive
same,outcome,[8],inactive
same,outcome,[9],inactive
same,outcome,[10],inactive
same,outcome,[11],inactive
same,outcome,[12],inactive
same,outcome,[13],inactive
same,outcome,[14],inactive
same,potentiation,[15],50.7% (active)
same,outcome,[16],inactive
same,outcome,[17],inactive
Cc1cc(Nc2ccc3c(c2)OCCO3)c2cccc(C)c2n1,outcome,[1],inactive
same,outcome,[2],inactive
same,outcome,[3],inactive
same,outcome,[4],inactive
same,outcome,[5],inactive
same,outcome,[6],inactive
same,outcome,[7],inactive
same,outcome,[8],inactive
same,outcome,[9],inactive
same,outcome,[10],inactive
same,outcome,[11],inactive
same,outcome,[12],inactive
same,outcome,[13],inactive
same,outcome,[14],inactive
same,outcome,[15],inactive
same,outcome,[16],inactive
same,outcome,[17],inactive
COc1cc2cc(C)c(SCC(=O)N3CCN(C(=O)c4ccco4)CC3)nc2cc1OC,outcome,[1],inactive
same,outcome,[2],inactive
same,outcome,[3],inactive
same,outcome,[4],inactive
same,outcome,[5],inactive
same,outcome,[6],inactive
same,outcome,[7],inactive
same,outcome,[8],inactive
same,outcome,[9],inactive
same,outcome,[10],inactive
same,outcome,[11],inactive
same,outcome,[12],inactive
same,outcome,[13],inactive
same,outcome,[14],inactive
same,outcome,[15],inactive
same,outcome,[16],inactive
same,outcome,[17],inactive
Cc1ccc(NC(=O)c2cc(N3C(=O)C=CC3=O)ccc2N2CCOCC2)cc1Cl,outcome,[1],inactive
same,outcome,[2],inactive
same,outcome,[3],inactive
same,outcome,[4],inactive
same,outcome,[5],inactive
same,outcome,[6],inactive
same,outcome,[7],inactive
same,outcome,[8],inactive
same,outcome,[9],inactive
same,outcome,[10],inactive
same,outcome,[11],inactive
same,outcome,[12],inactive
same,outcome,[13],inactive
same,outcome,[14],inactive
same,outcome,[15],inactive
same,outcome,[16],inactive
same,outcome,[17],inactive
Cc1ccc(C(=O)Nc2ccccc2C(=O)N2CC3(C)CC2CC(C)(C)C3)cc1 (stereo not given),outcome,[1],inactive
same,outcome,[2],inactive
same,outcome,[3],inactive
same,outcome,[4],inactive
same,outcome,[5],inactive
same,outcome,[6],inactive
same,outcome,[7],inactive
same,outcome,[8],inactive
same,outcome,[9],inactive
same,outcome,[10],inactive
same,outcome,[11],inactive
same,outcome,[12],inactive
same,outcome,[13],inactive
same,outcome,[14],inactive
same,outcome,[15],inactive
same,outcome,[16],inactive
same,outcome,[17],inactive
COc1ccc(CCN(C)C(=O)c2cc(S(=O)(=O)N3CCCCC3)ccc2Cl)cc1OC,outcome,[1],inactive
same,outcome,[2],inactive
same,outcome,[3],inactive
same,outcome,[4],inactive
same,outcome,[5],inactive
same,outcome,[6],inactive
same,outcome,[7],inactive
same,outcome,[8],inactive
same,outcome,[9],inactive
same,outcome,[10],inactive
same,outcome,[11],inactive
same,outcome,[12],inactive
same,outcome,[13],inactive
same,outcome,[14],inactive
same,outcome,[15],inactive
same,outcome,[16],inactive
same,outcome,[17],inactive
C=CCNC(=S)N/N=C/c1ccc(C(C)(C)C)cc1,outcome,[1],inactive
same,outcome,[2],inactive
same,outcome,[3],inactive
same,outcome,[4],inactive
same,inhibition,[5],79% (active)
same,inhibition,[6],41% (active)
same,outcome,[7],inactive
same,outcome,[8],inactive
same,outcome,[9],inactive
same,outcome,[10],inactive
same,outcome,[11],inactive
same,outcome,[12],inactive
same,outcome,[13],inactive
same,outcome,[14],inactive
same,outcome,[15],inactive
same,outcome,[16],inactive
same,outcome,[17],inactive
